{"source": "PubChem BioAssay AID686915", "about": "(National Center for Advancing Translational Sciences (NCATS), 2013)", "note": "Several values for one entry are separate records, joined by “and”; a condition that tells them apart may be missing. Identical values can stand only once. Records with an inconclusive call do not appear. Entries that show only a call come without a potency. Activity calls are given as the source filed them. Calls follow the shape of the dose curve; as a rule, active = well fitted inhibition curve with a large enough effect; inconclusive = small, poorly fitted or top-dose-only effect; inactive = no such curve, though single readings can be large or run the other way.", "data": [{"assay": "qHTS screen for inhibitors of ELG1-dependent DNA repair in human embryonic kidney (HEK293T) cells expressing luciferase-tagged ELG1: MMS Stimulated Assay for probe SAR", "details": "HEK293T ELG1-luciferase reporter, 16 h; series mostly up to 46.1 µM", "description": "Cancer cells divide rapidly compared to normal cells in the body. During cell division, cancer cells need to duplicate their genome by DNA replication. The failure of genome duplication leads to cancer cells' death. Therefore, inhibitors of DNA replication could specifically kill cancer cells. Based on this concept, many chemotherapeutic agents were developed and have been used to treat cancer patients. However, there are a limited number of agents available in the clinical setting, and some of those that do exist have low efficacy and severe side effects. Therefore, if we can find the compounds that effectively block DNA replication either by directly damaging DNA or by inhibiting other cellular mechanisms, the options for cancer treatment will be broadened. With this in mind, we developed a quantitative high-throughput ELG1-luciferase reporter gene assay. Small molecules that specifically block ELG1 function in response to DNA damage can be identified by monitoring the suppression of luciferase activity. Since ELG1 defines a pathway for repairing DNA damage, agents blocking ELG1 function can be used to sensitize cancer cells to chemotherapeutic agents whose mechanism of action involves the induction of DNA damage. NIH Molecular Libraries Probe Production Network [MLPCN] NIH Chemical Genomics Center [NCGC] MLPCN Grant: R03 MH092164 Assay Provider: Kyungjae Myung, NHGRI, NIH\nELG1-luc HEK293T cells will be seeded in 1536-well plates at a density of 2,000 cells / well. Approximately 5 hours after plating, compounds will be added to the plate by pin tool transfer and MMS will be added by FRD dispenser (final concentration of MMS = 10 µM). 16 hours following the addition of the compounds, luciferase activity will be measured using Amplight reagent.", "values": [{"smiles": "Fc1ccc(Nc2nc(-c3ccnc(N4CCCCC4)c3)nc3ccccc23)cc1F", "Potency": "inactive"}, {"smiles": "Fc1cc(Nc2nc(-c3ccncc3)nc3ccccc23)ccc1-c1ccc2[nH]ncc2c1", "Potency": "inactive"}, {"smiles": "Cc1ccc(Nc2nc(-c3ccncc3)nc3ccccc23)cc1F", "Potency": "inactive"}, {"smiles": "N#Cc1cnccc1-c1nc(Nc2ccc(F)c(F)c2)c2ccccc2n1", "Potency": "5.26 µM (active)"}, {"smiles": "Fc1cc(Nc2nc(-c3ccncc3)nc3ccccc23)ccc1-n1cncn1", "Potency": "inactive"}, {"smiles": "Fc1ccc(Nc2nc(-c3ccnc(C(F)(F)F)c3)nc3ccccc23)cc1F", "Potency": "18.7 µM (active)"}, {"smiles": "Fc1cc(Nc2nc(-c3ccncc3)nc3ccccc23)ccc1OCC(F)(F)F", "Potency": "inactive"}, {"smiles": "Fc1ccc(-c2ccc(Nc3nc(-c4ccncc4)nc4ccccc34)cc2F)c(Cl)c1", "Potency": "11.8 µM (active)"}, {"smiles": "O=[N+]([O-])c1ccc(-c2nc(Nc3ccc(F)c(F)c3)c3ccccc3n2)cc1", "Potency": "inactive"}, {"smiles": "Fc1cc(Nc2nc(-c3ccncc3)nc3ccccc23)ccc1-c1ccnc(C(F)(F)F)c1", "Potency": "inactive"}, {"smiles": "Fc1ccc(Nc2nc(-c3ccncc3Cl)nc3ccccc23)cc1F", "Potency": "inactive"}, {"smiles": "Fc1cc(Nc2nc(-c3ccncc3)nc3ccccc23)ccc1-c1cccnc1", "Potency": "inactive"}, {"smiles": "COc1ccc(-c2nc(Nc3ccc(F)c(F)c3)c3ccccc3n2)cc1", "Potency": "inactive"}, {"smiles": "Fc1ccc(Nc2nc(-c3ccncc3)nc3ccccc23)cc1F", "Potency": "inactive"}, {"smiles": "Fc1cc(Nc2nc(-c3ccncc3)nc3ccccc23)ccc1-c1cccc(OC(F)F)c1", "Potency": "inactive"}, {"smiles": "COc1cc(Nc2nc(-c3ccncc3)nc3ccccc23)ccc1NS(C)(=O)=O", "Potency": "inactive"}, {"smiles": "N#Cc1cc(-c2nc(Nc3ccc(F)c(F)c3)c3ccccc3n2)ccn1", "Potency": "inactive"}, {"smiles": "COc1ccc(-n2c(C)c(C(C)=O)c3ccccc32)cc1", "Potency": "7.43 µM (active) and 6.62 µM (active)"}, {"smiles": "Fc1cc(Nc2nc(-c3ccncc3)nc3ccccc23)ccc1-c1ccc(F)c(F)c1F", "Potency": "inactive"}, {"smiles": "c1ccc2c(Nc3ccn[nH]3)nc(-c3ccncc3)nc2c1", "Potency": "4.69 µM (active)"}, {"smiles": "COc1nccc(-c2nc(Nc3ccc(F)c(F)c3)c3ccccc3n2)c1Cl", "Potency": "inactive"}, {"smiles": "Fc1cc(Nc2nc(-c3ccncc3)nc3ccccc23)ccc1-c1cc(F)c(F)c(F)c1", "Potency": "inactive"}, {"smiles": "Fc1cc(Nc2nc(-c3ccncc3)nc3ccccc23)ccc1-c1cccc(OC(F)(F)F)c1", "Potency": "23.5 µM (active)"}, {"smiles": "Fc1cc(Nc2nc(-c3ccncc3)nc3ccccc23)ccc1N1CCCCC1", "Potency": "18.7 µM (active)"}, {"smiles": "Fc1cc(Nc2nc(-c3ccncc3)nc3ccccc23)ccc1-c1ccncc1", "Potency": "inactive"}, {"smiles": "Fc1cc(-c2nc(Nc3ccc(F)c(F)c3)c3ccccc3n2)ccn1", "Potency": "inactive"}, {"smiles": "Fc1ccccc1-c1ccc(Nc2nc(-c3ccncc3)nc3ccccc23)cc1F", "Potency": "16.6 µM (active)"}, {"smiles": "COc1cc(-c2nc(Nc3ccc(F)c(F)c3)c3ccccc3n2)ccn1", "Potency": "inactive"}, {"smiles": "Fc1cccc(-c2ccc(Nc3nc(-c4ccncc4)nc4ccccc34)cc2F)c1", "Potency": "inactive"}, {"smiles": "COc1cc(Nc2nc(-c3ccncc3)nc3ccccc23)ccc1N1CCN(C)CC1", "Potency": "inactive"}, {"smiles": "Fc1cc(Nc2nc(-c3ccncc3)nc3ccccc23)ccc1-c1cccc(C(F)(F)F)c1", "Potency": "18.7 µM (active)"}, {"smiles": "CN1CCN(c2cc(-c3nc(Nc4ccc(F)c(F)c4)c4ccccc4n3)ccn2)CC1", "Potency": "23.5 µM (active)"}, {"smiles": "Fc1cc(Nc2nc(-c3ccncc3)nc3ccccc23)ccc1-c1cncnc1", "Potency": "inactive"}, {"smiles": "CN1CCN(c2ccc(Nc3nc(-c4ccncc4)nc4ccccc34)cc2F)CC1", "Potency": "inactive"}, {"smiles": "COc1ccc(-c2ccc(Nc3nc(-c4ccncc4)nc4ccccc34)cc2F)cc1F", "Potency": "inactive"}, {"smiles": "Nc1cc(-c2nc(Nc3ccc(F)c(F)c3)c3ccccc3n2)ccn1", "Potency": "inactive"}, {"smiles": "O=c1cc(-c2nc(Nc3ccc(F)c(F)c3)c3ccccc3n2)cc[nH]1", "Potency": "inactive"}, {"smiles": "Cc1cc(-c2nc(Nc3ccc(F)c(F)c3)c3ccccc3n2)cc(C)n1", "Potency": "inactive"}, {"smiles": "Fc1cc(Nc2nc(-c3ccncc3)nc3ccccc23)ccc1-c1cn[nH]c1", "Potency": "inactive"}, {"smiles": "CSc1ccccc1-c1ccc(Nc2nc(-c3ccncc3)nc3ccccc23)cc1F", "Potency": "18.7 µM (active)"}]}]}
